RECQ1 inh: blocks DNA unwinding by human RECQ1. P46063. RECQ1 DNA unwinding, red fluorescence kinetic read. Potency, µM (top dose mostly 57.3 µM), most hits filed as inhibitors. hit rate 0.54% among 240,000. AID 2549; further: nearly all actives have a fitted effect of over 30% in size
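50 nM RECQ1T1 preincubated 15 min with compound in Tris pH 8.0 buffer with MgCl2, DTT, Tween-20 and 2.5 ug/ml poly(dI-dC); started with 200 nM TAMRA/BHQ-2 forked duplex and 2 mM ATP. Unwinding read as fluorescence (525/598 nm), two reads 2 h apart.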
GLS inh: blocks human kidney-isoform glutaminase activity | O94925 | GLS enzymatic activity, qHTS titration | Potency, µM (series often up to 45.5 µM), most hits filed as inhibitors | hit rate 0.21% among 410,000 | AID 624170
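Assay buffer: 45 mM KH2PO4 pH 8.2, 0.02% Tween-20. hKGA acts on L-glutamine (1 mM solution added); product glutamate is reported by an oxidase/peroxidase Amplex Red coupling, with fluorescence taken at baseline and 30 min.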
BLM helicase inh: blocks DNA unwinding by human BLM helicase; P54132; recombinant BLM DNA unwinding, fluorescence dequenching; Potency, µM (top dose mostly 56.1 µM), usual class: inhibitors; hit rate 0.2% among 350,000; AID 2528; further: nearly all actives have a fitted effect of over 35% in size
Tb PGK inh: inhibitors of T. brucei phosphoglycerate kinase; PGK/GAPDH coupled, Kinase-Glo luminescence, 60 min; Potency, µM (highest dose often 57.5 µM), most hits filed as inhibitors; hit rate 0.043% among 380,000; AID 602233; further: nearly all actives have a fitted effect of over 60% in size
Target sequence (P07378 whole entry, looked up): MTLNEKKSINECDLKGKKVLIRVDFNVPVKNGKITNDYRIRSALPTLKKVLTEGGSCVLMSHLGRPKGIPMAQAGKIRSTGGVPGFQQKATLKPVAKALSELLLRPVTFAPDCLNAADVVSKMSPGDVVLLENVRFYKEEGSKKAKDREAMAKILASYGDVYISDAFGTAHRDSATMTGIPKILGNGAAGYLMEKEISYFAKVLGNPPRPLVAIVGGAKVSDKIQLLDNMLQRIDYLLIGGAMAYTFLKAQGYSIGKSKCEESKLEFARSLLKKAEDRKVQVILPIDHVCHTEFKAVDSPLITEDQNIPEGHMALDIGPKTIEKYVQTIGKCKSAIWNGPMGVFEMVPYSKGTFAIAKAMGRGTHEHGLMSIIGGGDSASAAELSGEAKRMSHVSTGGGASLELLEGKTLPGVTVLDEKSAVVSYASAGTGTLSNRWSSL
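Recombinant glycosomal PGK reaction used 1,3-bisphosphoglycerate generated in-well by GAPDH (100nM final) in 100mM TEA pH 7.6, 5mM MgCl2, 0.01% Tween-20. After 60 minutes at room temperature, ATP was read by Kinase-Glo Plus luminescence end-point.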
APE1 inh-1: APE1 (human) endonuclease inhibition | P27695 | hit rate 0.35% among 350,000 | Potency, µM (top dose mostly 65.8 µM), actives largely listed as inhibitors | recombinant APE1, TAMRA/BHQ-2 abasic DNA cleavage fluorescence; further: nearly all actives have a fitted effect of over 55% in size
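APE1 at 0.75 nM preincubated 15 min at room temperature with compound. Reaction then started with 50 nM double-stranded THF-abasic substrate labelled with TAMRA/BHQ-2, and 525/598 nm fluorescence read kinetically. Activity taken as third-minus-first read difference, normalized to DMSO and NSC13755 controls.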
FEN1 inhibitor: inhibitors of human flap endonuclease 1. Recombinant FEN1 flap cleavage, fluorescence, 15 min. hit rate 0.35% among 390,000. Potency, µM (highest dose often 114 µM), actives largely listed as inhibitors; further: nearly all actives have a fitted effect of over 65% in size
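Nuclease activity of 10 nM FEN1 was measured after 15 min of room-temperature exposure to titrated compounds, by adding 50 nM flap substrate and reading plates at 0 and 15 min.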
DNA dye displace: displaces fluorescent dye from DNA, flagging APE1 artifacts. shares compounds with APE1 inh-1. DNA fluorescent dye displacement counterscreen, fluorescence. Potency, µM (series often up to 28.5 µM), actives largely listed as inhibitors. hit rate 7% among 480;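 further: loss of thiazole orange fluorescence as the dye is displaced from duplex DNA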
EndoIV counter: counter-screen for APE1 inhibitors: inhibitors of E. coli endonuclease IV; shares compounds with APE1 inh-1; Potency, µM (doses to about 27.1 µM), hits mostly inhibitors; E. coli Endo IV, fluorogenic AP-site DNA cleavage; AID 2565; hit rate 4% among 560
APE1 inh-2: confirmation of inhibitors of human APE1 endonuclease. shares compounds with APE1 inh-1. hit rate 44% among 750. Potency, µM (series often up to 57.1 µM), most hits filed as inhibitors. purified APE1, fluorogenic abasic-site DNA cleavage; further: nearly all actives have a fitted effect of over 30% in size
APE1 FP: APE1 (human) DNA binding inhibition, fluorescence polarization | APE1 binding to TAMRA-labelled double-stranded DNA, fluorescence polarization displacement | shares compounds with APE1 inh-1 | Potency, µM (doses to about 28.5 µM), most hits filed as inhibitors | hit rate 7% among 480
Of the large screens only hits and unclear results are named; the others gave an inactive call (follow-up assays come after a bar, where shown). Rows were chosen to be rich in hits. Some 0.86% of all compounds tested hit in one or more screens of this group. The call rests on the fitted dose curve; in most records, active means well fitted curve in the direction sought with a large enough effect; inconclusive means small, poorly fitted or top-dose-only effect, or another doubt; inactive means no such curve, though single readings can be large; an effect the other way counts as inactive or inconclusive.

Oc1ccc2c3c1O[C@H]1[C@@H](O)C=CC4[C@@H](C2)NCC[C@@]341 (some centres undefined)	none (no result: RECQ1 inh, BLM helicase inh, Tb PGK inh, APE1 inh-1, FEN1 inhibitor)
Cc1ccc(-n2c(C)cc(/C=C3/C(=O)NC(=O)N(Cc4ccco4)C3=O)c2C)cc1	RECQ1 inh inconclusive, APE1 inh-1 inconclusive
Nn1cnnc1	none (no result: GLS inh, BLM helicase inh, Tb PGK inh, FEN1 inhibitor)
CN1CC[C@]23c4c5ccc(O)c4OC2C(O)CCC3[C@H]1C5 (some centres undefined)	none (no result: RECQ1 inh, BLM helicase inh, Tb PGK inh, APE1 inh-1, FEN1 inhibitor)
C[n+]1c2cc(N)ccc2cc2ccc(N)cc21	FEN1 inhibitor 8.91µM (no result: APE1 inh-1) | EndoIV counter inactive | APE1 inh-2 6.31µM | APE1 FP inactive
CC(C)CCC(=O)OC1CCC2C3CCC4=CC(=O)CC[C@]4(C)C3CC[C@]12C (some centres undefined)	none (no result: RECQ1 inh, BLM helicase inh, Tb PGK inh, APE1 inh-1, FEN1 inhibitor)
Cc1ccc(N2C(=O)NC(=O)/C(=C/c3ccc(-c4ccc(C(=O)O)c(Cl)c4)o3)C2=O)cc1	GLS inh 11.2µM, APE1 inh-1 inconclusive, FEN1 inhibitor inconclusive
Cc1ccc(N2C(=O)NC(=O)/C(=C\C=C\c3ccco3)C2=O)cc1C	RECQ1 inh 28.2µM, FEN1 inhibitor inconclusive
Oc1ccc2c3c1OC1C(O)C=CC4[C@@H](C2)NCC[C@]314 (some centres undefined)	none (no result: RECQ1 inh, BLM helicase inh, Tb PGK inh, APE1 inh-1, FEN1 inhibitor)
Cc1ccc(/C=C2/C(=O)NC(=O)N(Cc3ccc(F)cc3)C2=O)o1	none (no result: GLS inh, Tb PGK inh, FEN1 inhibitor)
COc1ccc(CN2C(=O)NC(=O)/C(=C/c3ccc([N+](=O)[O-])o3)C2=O)cc1	RECQ1 inh 10µM, BLM helicase inh inconclusive, APE1 inh-1 inconclusive (no result: GLS inh, Tb PGK inh, FEN1 inhibitor)
Nc1ccc2ccccc2c1	none (no result: BLM helicase inh)
ClCCN(CCCl)/C(=C\c1ccccc1)c1ccnc2ccccc12	none (no result: RECQ1 inh, GLS inh, BLM helicase inh, Tb PGK inh, APE1 inh-1)
Cc1cc(/C=C2\C(=O)NC(=O)N(Cc3ccco3)C2=O)c(C)n1-c1ccc(O)cc1	GLS inh inconclusive, BLM helicase inh 25.1µM, FEN1 inhibitor inconclusive
Nc1nc(/C(=C/CC(=O)O)C(=O)NC2C(=O)N3C(C(=O)O)=CCSC23)cs1 (centres undefined)	GLS inh 25.1µM (no result: Tb PGK inh, APE1 inh-1, FEN1 inhibitor) | DNA dye displace inactive | EndoIV counter inactive | APE1 inh-2 inconclusive | APE1 FP inactive
Cc1ccc(N2C(=O)NC(=O)/C(=C\c3cc(C)n(-c4cc(C(=O)O)cc(C(=O)O)c4)c3C)C2=O)cc1	Tb PGK inh inconclusive, FEN1 inhibitor 56.2µM (no result: RECQ1 inh)
CCOC(=O)C1CCN(/C=C2/C(=O)NC(=O)N(Cc3ccco3)C2=O)CC1	RECQ1 inh inconclusive, GLS inh 7.08µM, Tb PGK inh inconclusive, APE1 inh-1 14.1µM | DNA dye displace inactive | EndoIV counter inactive | APE1 inh-2 3.16µM | APE1 FP inconclusive
Cc1cccc(N2C(=O)NC(=O)/C(=C\c3cccn3-c3ccc(Cl)cc3)C2=O)c1	RECQ1 inh 31.6µM
C(CCOCC1CO1)COCC1CO1 (centres undefined)	none (no result: GLS inh, BLM helicase inh, Tb PGK inh, FEN1 inhibitor)
CC(=O)OC1CC(OC2C(O)CC(OC3C(O)CC(O[C@H]4CC[C@]5(C)C6CC[C@]7(C)[C@@H](C8=CC(=O)OC8)[C@@H](O)C[C@]7(O)[C@@H]6CC[C@@H]5C4)OC3C)OC2C)OC(C)C1OC1OC(CO)C(O)C(O)C1O (some centres undefined)	none (no result: RECQ1 inh, BLM helicase inh, Tb PGK inh, APE1 inh-1, FEN1 inhibitor)
Cc1cc(/C=C2\C(=O)NC(=O)N(c3cccc(F)c3)C2=O)c(C)n1-c1ccc(C(=O)O)c(Cl)c1	GLS inh inconclusive, Tb PGK inh inconclusive (no result: RECQ1 inh)

Source: PubChem BioAssay
